The nature of experiment [1]: qHTS Assay for Lipid Storage Modulators (AID 1519). Particulars: Drosophila S3 cells, BODIPY lipid droplet/cell ratio, laser cytometry; measured here: lipid channel max response; cells loaded with oleic acid. The method in brief:
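Cells seeded at 5,000 per well were treated with compounds over a concentration series and loaded with oleic acid (400 uM, as added). Lipid droplet fluorescence (488 nm excitation, 500-530 nm channel) was read by laser-scanning cytometry and normalized to 20 uM Triacsin C.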
On the technique in general: Quantitative high-throughput screening tests each substance at several concentrations.

A short description of experiment [2]: Counterscreen for APE1 Inhibitors: Fluorescent Dye Displacement Validation Assay (AID 1707).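 Note: plate controls were ThO with dsDNA and no compound for no effect and ThO without dsDNA for full effect.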 The essentials: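 ThO 250 nM + dsDNA 50 nM (THF abasic site, 5'-TAMRA), Tris-HCl pH7.5/50mM NaCl/2 mM MgCl2/0.01% Tween-20; compounds pin-transferred; ex 480/em 540 nm endpoint. Neutral = no compound; no-DNA ThO wells = negative control.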
Experiment [3] addresses Endonuclease 4 (Escherichia coli (strain K12)) (UniProt P0A6C1). The experiment is described as follows: Counterscreen for APE1 Inhibitors: qHTS Validation Assay for Inhibitors of Endonuclease IV (AID 1708). Note: % is set by controls: 0 for no effect and ±100 for the full control effect. The method in brief: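 E. coli EndoIV at 2 nM final, preincubated 15 min at room temperature with compound, then 50 nM TAMRA/BHQ-2 THF abasic-site duplex added. Buffer: 50 mM Tris-HCl pH 7.5, 50 mM NaCl, 2 mM MgCl2, 1 mM DTT, 0.01% Tween-20. Kinetic fluorescence increase, third minus first read.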
(The purpose of a counterscreen is to sort out artefacts and off-target activity.)

Experiment [4] can be described thus: qHTS for differential inhibitors of proliferation of Plasmodium falciparum line GB4 (AID 1816).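 Note: parasite growth measured after 72 h incubation; 0% = vehicle DMSO and -100% = reference inhibitor.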 Particulars: Potency: Plasmodium falciparum GB4 proliferation inhibition.
The nature of experiment [5]: qHTS for differential inhibitors of proliferation of Plasmodium falciparum line 3D7 (AID 1876).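 Note: parasite growth measured after three days of culture; 0% = vehicle wells and -100% = reference inhibitor wells.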
Experiment [6] can be described thus: qHTS for differential inhibitors of proliferation of Plasmodium falciparum line D10 (AID 1877).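 Note: parasites grown with compound for 72 h before DNA staining; plate controls were vehicle wells for no effect and reference inhibitor wells for full effect.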
Experiment [7] is described as follows: qHTS for differential inhibitors of proliferation of Plasmodium falciparum line Dd2 (AID 1882).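 Note: series mostly up to about 29 µM; plate controls were DMSO vehicle for no effect and 0.29 µM artemisinin for full effect; nearly all actives have a fitted effect of over 65% in size.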 The note with it: Potency: Plasmodium falciparum Dd2 proliferation inhibition. The method in brief:
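Dd2-infected erythrocytes (0.3% parasitemia, 2.5% hematocrit final) incubated with compound 72 h at 37 C, 5% CO2; lysed with saponin/Triton buffer containing SYBR Green I, incubated overnight in the dark, then read by fluorescence (485/535 nm). Normalized to 0.29 uM artemisinin and DMSO.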

Experiment [8] is described as follows: qHTS for differential inhibitors of proliferation of Plasmodium falciparum line W2 (AID 1883).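 Note: parasites grown with compound for 72 h before lysis and staining; 0% = vehicle wells and -100% = control inhibitor wells.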 The note with it: Potency: Plasmodium falciparum W2 proliferation inhibition.
Experiment [9] can be described thus: qHTS for differential inhibitors of proliferation of Plasmodium falciparum line HB3 (AID 1886).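 Note: parasites grown with compound for 72 h before SYBR Green readout; plate controls were vehicle for no effect and reference inhibitor for full effect.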 The note with it: Potency: Plasmodium falciparum HB3 proliferation inhibition.
The nature of experiment [10]: qHTS Assay for Modulators of Human Peripheral Myelin Protein 22 (PMP22) Expression/Activity (AID 1967; active = well fitted curve in the direction sought with a large enough effect in the signal ratio; the % refers to the signal ratio;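 note: 0% = untreated cells and 100% end not stated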). The method in brief: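 MSC80 mouse Schwann cells stably carrying Pmp22 promoter–green click beetle luciferase plus EF-alpha–red luciferase control were dosed for 24h at 37 °C. Dual-colour luminescence was filter-overlap corrected; %Activity came from green/red ratio versus untreated cells.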

In experiment [11] the target is Ferritin light chain (Equus caballus) (UniProt P02791). Put plainly: qHTS Validation Assay for Identification of Novel General Anesthetics (AID 2323). Note: series mostly up to about 77 µM; % is set by controls: 0 for no effect and ±100 for the full control effect. The essentials: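 Competitive displacement of profluorescent 1-aminoanthracene (1-AMA, 50% saturated solution in PBS) from 10 uM horse-spleen apoferritin. Compounds incubated 10 min at room temperature; fluorescence read at 380 nm excitation/535 nm emission, normalized to free 1-AMA and complex, fitted with four-parameter Hill equation.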

In experiment [12] the target is ATP-dependent DNA helicase Q1 (Homo sapiens) (UniProt P46063). Put plainly: qHTS Validation Assay for Inhibitors of RecQ-Like Dna Helicase 1 (RECQ1) (AID 2353).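 Note: plate controls were DMSO vehicle for no effect and enzyme-free control for full effect.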 The method in brief:
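50 nM RECQ1T1 preincubated 15 min with compound in Tris pH 8.0 buffer with MgCl2, DTT, Tween-20 and 2.5 ug/ml poly(dI-dC); started with 200 nM TAMRA/BHQ-2 forked duplex and 2 mM ATP. Unwinding read as fluorescence (525/598 nm), two reads 2 h apart.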

Experiment [13] in a line: Validation screen for small molecules that induce DNA re-replication in MCF 10A normal breast cells (AID 463097). Note: 0% is about no effect; nearly all actives have a fitted effect of over 60% in size. The method in brief: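 Readout: Hoechst nuclear fluorescence intensity, 405 ex / 500-530 em, by scanning plate imager; re-replication scored as increase in nuclei with elevated DNA content. Cells exposed to compound 48 hr, 37 C, 5% CO2 beforehand.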
Experiment [14] can be described thus: Quantitative high throughput screen for delayed death inhibitors of the malarial parasite plastid, 96 hour incubation (AID 488745).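 Note: luciferase-expressing P. falciparum in erythrocytes at 2% hematocrit and 0.1% parasitemia; series mostly up to about 29 µM; % is set by controls: 0 for no effect and ±100 for the full control effect; nearly all actives have a fitted effect of over 70% in size.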 The essentials:
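Infected erythrocytes were added to compound in Albumax-supplemented RPMI 1640 at 0.1% parasitemia and 2% hematocrit (final), incubated 96 h at 37 C under 5% CO2, then luciferase reagent was added and luminescence measured.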

Experiment [15] in a line: Quantitative high throughput screen for delayed death inhibitors of the malarial parasite plastid, 48 hour incubation (AID 488752). Note: % is set by controls: 0 for no effect and ±100 for the full control effect; nearly all actives have a fitted effect of over 65% in size. The method in brief: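 Readout is firefly luciferase luminescence from a reporter integrated into the parasite genome, with lower signal taken as inhibited growth. Infected red cells (0.1% parasitemia, 2% hematocrit final) are cultured with compound for one 48 h cycle at 37 C.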

Experiment [16] addresses M-phase phosphoprotein 8 (Homo sapiens) (UniProt Q99549). The experiment is described as follows: qHTS Validation Assay for Inhibitors for MPP8 Chromodomain Interactions with Methylated Histone Tails (AID 488949).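 Note: AlphaScreen signal from MPP8 chromodomain bound to biotinylated H3K9me3 peptide; top concentration of the series differs between compounds; % is set by controls: 0 for no effect and ±100 for the full control effect; nearly all actives have a fitted effect of over 55% in size.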 The method in brief:
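MPP8 (50 nM) was preincubated with biotinylated H3(1-18)K9me3 peptide (50 nM) in PBS pH 7.4, 0.01% Tween-20 for 30 min at room temperature, then with compounds for 30 min; binding was detected by AlphaScreen.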

For experiment [17], the target named is Transient receptor potential cation channel subfamily V member 1 (Homo sapiens) (UniProt Q8NER1). Put plainly: HTS Assay for Compounds that Act as Enhancers of the Vanilloid Receptor 1 (AID 488979). Note: 0% is about no effect. The essentials: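 TRPV1 cells loaded with Fluo-8 calcium dye; compound added and Ca2+ signal (ex 480/em 520 nm) followed 3 min, then capsaicin at EC20 added and read 2 more min to detect enhancement.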

The target in experiment [18] is Thyrotropin receptor (Homo sapiens) (UniProt P16473). The experiment is described as follows: qHTS Assay for Antagonists of the Thyroid Stimulating Hormone Receptor (AID 488980). Note: series mostly up to about 58 µM; 0% is about no effect. The essentials:
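HEK293 cells transfected with human TSHR, suspended in HEPES-buffered HBSS with 70 uM RO 20-1724, were treated with compounds plus TSH at EC80 (4 nM final). cAMP was measured by competitive HTRF (cryptate anti-cAMP antibody, cAMP-d2 acceptor).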

Experiment [19] deals with Thyrotropin-releasing hormone receptor (Homo sapiens) (UniProt P34981). The experiment is described as follows: qHTS for Small Molecule Agonists and Allosteric Enhancers of Human TRH Receptor: Validation Screen for Agonists (AID 493127;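 active = calcium activation more than 3 SD above the typical response in the agonist read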;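 note: intracellular calcium rise by fluo-8 fluorescence before TRH EC20 addition; 0% is about no effect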). Particulars: TRH receptor agonist cell assay; at 2 µM; stronger effect = higher value. The method in brief:
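Cells 2000/well, 10% FCS, 18 h 33.5C/5% CO2 → fluo-8 Ca dye, RT 30 min–1.5 h → FDSS baseline 10 × 1 s → compound added → 230 cycles (1 s/cycle) agonist mode. TRH controls.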

In experiment [20] the target is Galactokinase (Homo sapiens) (UniProt P51570). Put plainly: qHTS Validation Assay for Inhibitors of Human Galactokinase (GALK) (AID 493189). Note: 0% is about no effect. The method in brief: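 GALK (5 nM) with 35 uM ATP and 100 uM galactose in HEPES pH8.0, MgCl2, NaCl, DTT, BSA; 1 h at room temperature. Residual ATP read by Kinase-Glo Plus luminescence after 10 min.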
A short description of experiment [21]: Validation screen for small molecules that induce DNA re-replication in SW480 colon adenocarcinoma cells (AID 504364). Note: 0% is about no effect. The essentials:
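250 cells/well; compound pinned in; 48 hr, 37 C, 5% CO2; Hoechst added, 40 min; nuclear fluorescence imaged, 405 ex / 500-530 em; re-replication scored as increase in high-intensity nuclei.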

Experiment [22] addresses DNA dC->dU-editing enzyme APOBEC-3G (Homo sapiens) (UniProt Q9HC16). The experiment is described as follows: qHTS for inhibitors of Vif-A3G interactions: Validation (AID 588379). Note: 0% is about no effect. The essentials: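 HeLa cells stably expressing Vif and A3G-eYFP, 700 cells/well, incubated overnight at 37 deg C, then exposed to compound overnight at 37 deg C. Inhibition of Vif-mediated degradation read as increased yellow fluorescence (Ex 488/Em 500-530) by laser-scanning cytometry.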

Experiment [23] in a line: Primary qHTS for small molecule stabilizers of the endoplasmic reticulum resident proteome: Secreted ER Calcium Modulated Protein (SERCaMP) assay (AID 1508630). Note: % is set by controls: 0 for no effect and ±100 for the full control effect. The essentials: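 GLuc-SERCaMP-expressing SH-SY5Y cells, pretreated 16 h with compound, are challenged with thapsigargin to empty ER calcium stores; after 4 h, coelenterazine is added directly to the medium and luminescence is imaged.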

Structures are written as SMILES. Where “and” joins values, the source holds several entries; their conditions need not be identical. Identical values can stand only once. Records with an inconclusive call do not appear. Calls of active or inactive are those of the source. Unless noted, calls come from the whole dose curve; as a rule, active = well fitted curve in the direction sought with a large enough effect; inconclusive = small, poorly fitted or top-dose-only effect, or another doubt; inactive = no such curve, though single readings can be large; an effect the other way counts as inactive or inconclusive.

Chain of Transient receptor potential cation channel subfamily V member 1 (Homo sapiens) (Q8NER1 whole entry, looked up): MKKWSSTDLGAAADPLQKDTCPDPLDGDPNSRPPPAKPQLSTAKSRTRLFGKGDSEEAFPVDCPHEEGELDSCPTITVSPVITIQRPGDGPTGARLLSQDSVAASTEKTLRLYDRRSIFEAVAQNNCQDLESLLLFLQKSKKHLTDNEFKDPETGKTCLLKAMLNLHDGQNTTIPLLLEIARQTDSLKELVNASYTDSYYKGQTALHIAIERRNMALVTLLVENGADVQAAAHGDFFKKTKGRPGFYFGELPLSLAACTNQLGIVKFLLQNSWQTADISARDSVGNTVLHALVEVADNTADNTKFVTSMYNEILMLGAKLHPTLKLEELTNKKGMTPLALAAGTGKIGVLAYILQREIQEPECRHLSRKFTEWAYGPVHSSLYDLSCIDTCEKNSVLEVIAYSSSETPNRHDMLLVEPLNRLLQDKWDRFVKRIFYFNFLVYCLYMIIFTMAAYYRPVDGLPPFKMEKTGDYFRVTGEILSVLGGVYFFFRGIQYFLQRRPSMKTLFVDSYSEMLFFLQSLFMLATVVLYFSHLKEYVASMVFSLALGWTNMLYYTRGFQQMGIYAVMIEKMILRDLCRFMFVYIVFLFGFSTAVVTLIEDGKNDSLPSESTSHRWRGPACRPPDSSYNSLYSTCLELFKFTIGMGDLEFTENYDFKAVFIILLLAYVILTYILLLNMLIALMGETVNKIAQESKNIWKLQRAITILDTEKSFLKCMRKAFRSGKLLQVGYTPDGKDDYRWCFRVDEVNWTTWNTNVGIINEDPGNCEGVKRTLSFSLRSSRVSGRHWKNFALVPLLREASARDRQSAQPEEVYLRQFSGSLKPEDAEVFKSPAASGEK
Chain of M-phase phosphoprotein 8 (Homo sapiens) (Q99549 whole entry, looked up): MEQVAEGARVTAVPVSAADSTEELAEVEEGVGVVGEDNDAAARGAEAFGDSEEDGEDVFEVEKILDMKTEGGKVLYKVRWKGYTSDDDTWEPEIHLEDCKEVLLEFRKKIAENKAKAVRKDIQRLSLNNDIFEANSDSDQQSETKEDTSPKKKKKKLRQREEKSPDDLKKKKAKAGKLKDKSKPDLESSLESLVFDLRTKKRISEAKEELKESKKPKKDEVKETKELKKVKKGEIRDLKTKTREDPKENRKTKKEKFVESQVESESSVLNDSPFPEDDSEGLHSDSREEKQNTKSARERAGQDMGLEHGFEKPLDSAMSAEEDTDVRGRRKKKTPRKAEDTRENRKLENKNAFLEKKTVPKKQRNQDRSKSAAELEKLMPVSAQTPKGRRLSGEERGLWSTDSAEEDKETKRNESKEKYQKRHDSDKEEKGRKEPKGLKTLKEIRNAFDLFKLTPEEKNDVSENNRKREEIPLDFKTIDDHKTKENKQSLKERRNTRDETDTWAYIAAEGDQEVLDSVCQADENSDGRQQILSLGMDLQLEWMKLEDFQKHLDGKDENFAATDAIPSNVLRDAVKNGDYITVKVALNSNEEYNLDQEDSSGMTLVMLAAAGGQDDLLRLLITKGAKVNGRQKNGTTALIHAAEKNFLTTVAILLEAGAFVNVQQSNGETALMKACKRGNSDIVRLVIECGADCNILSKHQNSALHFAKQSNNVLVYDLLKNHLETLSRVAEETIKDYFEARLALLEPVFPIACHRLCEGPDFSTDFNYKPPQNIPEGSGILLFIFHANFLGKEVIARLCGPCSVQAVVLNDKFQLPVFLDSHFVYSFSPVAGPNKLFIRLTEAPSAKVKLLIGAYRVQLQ
Chain of ATP-dependent DNA helicase Q1 (Homo sapiens) (P46063 whole entry, looked up): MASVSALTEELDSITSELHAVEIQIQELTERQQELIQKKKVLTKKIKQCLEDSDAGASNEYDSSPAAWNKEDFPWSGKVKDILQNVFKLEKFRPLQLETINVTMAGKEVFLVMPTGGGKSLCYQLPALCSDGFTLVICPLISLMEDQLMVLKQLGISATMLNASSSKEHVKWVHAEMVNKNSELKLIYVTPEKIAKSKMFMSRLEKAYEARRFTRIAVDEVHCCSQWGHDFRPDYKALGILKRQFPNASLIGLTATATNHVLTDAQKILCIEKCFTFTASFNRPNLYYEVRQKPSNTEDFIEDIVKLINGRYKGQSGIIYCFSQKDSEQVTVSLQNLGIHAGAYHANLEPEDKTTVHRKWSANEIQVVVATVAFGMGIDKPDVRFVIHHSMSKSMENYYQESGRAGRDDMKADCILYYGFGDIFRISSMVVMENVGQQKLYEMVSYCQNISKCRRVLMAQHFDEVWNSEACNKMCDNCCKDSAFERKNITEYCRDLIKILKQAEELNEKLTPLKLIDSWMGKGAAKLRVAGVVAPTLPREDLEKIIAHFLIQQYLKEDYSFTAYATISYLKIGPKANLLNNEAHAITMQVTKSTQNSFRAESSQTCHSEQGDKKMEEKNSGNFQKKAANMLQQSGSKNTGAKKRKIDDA
Chain of Galactokinase (Homo sapiens) (P51570 whole entry, looked up): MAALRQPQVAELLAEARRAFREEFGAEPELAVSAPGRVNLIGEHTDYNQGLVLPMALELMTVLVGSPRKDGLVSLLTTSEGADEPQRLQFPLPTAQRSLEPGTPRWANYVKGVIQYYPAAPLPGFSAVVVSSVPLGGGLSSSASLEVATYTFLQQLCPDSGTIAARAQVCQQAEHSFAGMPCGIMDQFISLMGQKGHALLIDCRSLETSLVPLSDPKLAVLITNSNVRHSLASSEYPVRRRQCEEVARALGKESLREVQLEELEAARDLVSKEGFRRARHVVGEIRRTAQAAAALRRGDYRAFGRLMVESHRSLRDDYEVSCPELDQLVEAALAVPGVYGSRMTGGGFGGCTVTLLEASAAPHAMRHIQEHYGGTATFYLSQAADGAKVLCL
Chain of Ferritin light chain (Equus caballus) (P02791 2-175 limits assumed): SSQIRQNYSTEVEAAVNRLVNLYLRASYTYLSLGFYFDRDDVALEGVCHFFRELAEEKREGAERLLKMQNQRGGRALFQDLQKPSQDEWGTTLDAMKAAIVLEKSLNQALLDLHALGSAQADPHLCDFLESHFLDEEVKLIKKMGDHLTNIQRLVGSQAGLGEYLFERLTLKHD
Chain of Thyrotropin receptor (Homo sapiens) (P16473 whole entry, looked up): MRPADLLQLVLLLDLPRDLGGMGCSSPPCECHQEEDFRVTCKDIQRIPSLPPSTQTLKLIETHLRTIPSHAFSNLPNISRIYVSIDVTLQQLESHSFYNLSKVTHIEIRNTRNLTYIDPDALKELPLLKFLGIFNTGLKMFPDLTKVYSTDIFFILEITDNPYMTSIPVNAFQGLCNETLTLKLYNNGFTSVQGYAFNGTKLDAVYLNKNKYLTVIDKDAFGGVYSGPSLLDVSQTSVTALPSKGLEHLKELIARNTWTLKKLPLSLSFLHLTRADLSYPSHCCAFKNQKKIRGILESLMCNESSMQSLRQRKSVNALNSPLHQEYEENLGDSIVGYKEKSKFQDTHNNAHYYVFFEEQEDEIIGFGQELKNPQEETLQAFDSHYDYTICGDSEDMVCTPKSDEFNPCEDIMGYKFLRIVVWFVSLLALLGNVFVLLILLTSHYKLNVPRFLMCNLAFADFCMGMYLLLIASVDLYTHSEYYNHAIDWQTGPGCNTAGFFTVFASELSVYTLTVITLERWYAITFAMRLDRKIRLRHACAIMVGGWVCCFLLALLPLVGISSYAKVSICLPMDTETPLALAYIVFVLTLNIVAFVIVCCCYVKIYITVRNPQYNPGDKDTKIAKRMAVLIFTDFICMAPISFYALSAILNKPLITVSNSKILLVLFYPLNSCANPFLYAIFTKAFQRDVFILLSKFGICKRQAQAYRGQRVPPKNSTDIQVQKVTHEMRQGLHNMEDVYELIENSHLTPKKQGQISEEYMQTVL
Chain of Thyrotropin-releasing hormone receptor (Homo sapiens) (P34981 whole entry, looked up): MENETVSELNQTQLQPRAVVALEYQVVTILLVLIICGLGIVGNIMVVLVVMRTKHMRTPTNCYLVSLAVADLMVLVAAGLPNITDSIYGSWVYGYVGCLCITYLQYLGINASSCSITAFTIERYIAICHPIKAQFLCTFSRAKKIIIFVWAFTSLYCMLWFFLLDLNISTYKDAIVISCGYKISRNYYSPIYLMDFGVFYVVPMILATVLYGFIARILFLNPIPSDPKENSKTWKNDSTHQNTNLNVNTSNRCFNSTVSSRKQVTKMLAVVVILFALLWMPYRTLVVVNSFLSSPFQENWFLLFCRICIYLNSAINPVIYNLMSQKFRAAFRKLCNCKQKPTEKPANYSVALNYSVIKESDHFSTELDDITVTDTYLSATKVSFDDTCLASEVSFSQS
Chain of DNA dC->dU-editing enzyme APOBEC-3G (Homo sapiens) (Q9HC16 whole entry, looked up): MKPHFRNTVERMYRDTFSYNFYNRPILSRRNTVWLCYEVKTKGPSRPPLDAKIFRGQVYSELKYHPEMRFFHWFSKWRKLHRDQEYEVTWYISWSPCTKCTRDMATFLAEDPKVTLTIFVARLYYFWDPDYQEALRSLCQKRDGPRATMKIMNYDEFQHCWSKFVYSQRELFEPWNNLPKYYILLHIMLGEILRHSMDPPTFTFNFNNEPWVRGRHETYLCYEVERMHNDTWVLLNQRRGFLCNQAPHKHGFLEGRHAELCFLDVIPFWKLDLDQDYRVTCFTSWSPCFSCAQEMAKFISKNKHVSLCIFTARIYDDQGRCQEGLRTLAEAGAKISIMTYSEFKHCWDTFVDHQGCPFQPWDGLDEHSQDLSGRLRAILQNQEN

As for `O=C(O)c1cc(=O)c2ccc(Cl)cc2[nH]1`, the max response in [1] is 22.6% and 6.02%. For the same compound, the Potency result in experiment [2], in experiment [3], in experiment [4], in [5], in [6] and in experiment [7] was “inactive” throughout. The Potency entry in experiment [8], in experiment [9], in experiment [12], in [13], in experiment [14] and in [15] was “inactive” each time. In addition, the Potency result in experiment [16], in experiment [22] and in experiment [23] was “inactive” in each case. In addition, the compound was called inactive in experiment [10], in experiment [11], in experiment [17], in [18], in experiment [20] and in experiment [21]. Also, the activation in [19] was 1.31% (inactive).
